Outcome and AC50 data for nine molecules are collected here from PubChem BioAssay (EPA / NIEHS).

Records with an inconclusive call do not appear. Activity calls are given as the source filed them. How the source made its calls, unless noted: active means hit-call score of the fitted dose curve at least 0.9, where 1 is the maximum; inconclusive means response in the unintended direction; inactive means score below 0.9.

The nature of assay [1]: ATG_TAL_CIS: Attagene CIS-FACTORIAL HepG2 Assay for human TAL Basal Promoter (AID 2282966; active means hit-call score of the fitted dose curve at least 0.9, where 1 is the maximum; inactive means score below 0.9;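 further: background control endpoint measuring basal TAL promoter reporter mRNA not a specific factor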). To be noted: HepG2 Attagene cis-factorial TAL promoter reporter; actives raise or lower the signal. The essentials:
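Endogenous transcription-factor activity is sensed in HepG2 cells through transfected cis-promoter reporter constructs. After 24 h dosing, reporter transcripts are quantified by RT-PCR and capillary electrophoresis. Gain or loss of signal is fitted relative to DMSO.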

Assay [2] has as its target Estrogen receptor (Homo sapiens) (UniProt P03372). The assay is described as follows: ATG_ERa_TRANS: Attagene TRANS-FACTORIAL HepG2 Assay for human Estrogen Receptor alpha (ERa) (AID 2282970). To be noted: HepG2 Attagene TRANS ERa GAL4 reporter, mRNA. Put shortly: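 Transfected HepG2 cells carrying GAL4-UAS-driven reporter units were dosed for 24 hours. Total RNA was reverse-transcribed, reporter sequences PCR-amplified, FAM-labelled, HpaI-digested and resolved by capillary electrophoresis. Increases over DMSO control defined activity.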

The target of assay [3] is X-box-binding protein 1 (Homo sapiens) (UniProt P17861). The assay is described as follows: ATG_Xbp1_CIS: Attagene CIS-FACTORIAL HepG2 Assay for human X-box Binding Protein 1 (XBP1) (AID 2282972; active means hit-call score of the fitted dose curve at least 0.9, where 1 is the maximum; inactive means score below 0.9). To be noted: HepG2 XBP1 cis-element reporter, Attagene multiplex; actives raise or lower the signal. Put shortly: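 Multiplexed cis-reporter readout in transfected HepG2 liver cells. Exposure lasted 24 hours. Activity in either direction was fitted against DMSO as negative control and baseline.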

Assay [4] addresses Bile acid receptor (Homo sapiens) (UniProt Q96RI1). Description: ATG_FXR_TRANS: Attagene TRANS-FACTORIAL HepG2 Assay for Farnesoid X Receptor (FXR) (AID 2282979).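 Further: hits raise reporter mRNA above DMSO so AC50 marks FXR activation.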 The note with it: HepG2 Attagene TRANS FXR-GAL4 reporter transcription. Put shortly: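 Chimeric FXR-GAL4 activity in transiently transfected human HepG2 liver cells is scored as induction of reporter mRNA after 24 h of dosing. Detection uses RT-PCR with fluorescent labelling and capillary electrophoresis, with DMSO serving as baseline.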

The target in assay [5] is Oxysterols receptor LXR-beta (Homo sapiens) (UniProt P55055). Description: ATG_LXRb_TRANS: Attagene TRANS-FACTORIAL HepG2 Assay for human Liver X Receptor beta (LXRb) (AID 2282981). The note with it: HepG2 Attagene TRANS GAL4-LXRb reporter, mRNA. The essentials: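 Multiplexed reporter assay, HepG2, 24 h dosing. Fluorescence of labelled RT-PCR products after capillary electrophoresis gives transcript level; positive fitting direction relative to DMSO.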

In assay [6] the target is Hepatocyte nuclear factor 4-alpha (Homo sapiens) (UniProt P41235). The assay is described as follows: ATG_HNF4a_TRANS: Attagene TRANS-FACTORIAL HepG2 Assay for human Hepatocyte Nuclear Factor 4 alpha (HNF4a) (AID 2282982). The note with it: HepG2 HNF4a transactivation reporter, mRNA readout. Put shortly:
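Endpoint reflects transcriptional activation of a GAL4-UAS reporter by an HNF4a-GAL4 chimera in transfected HepG2 cells, 24 h post-dosing. Fluorescence from RT-PCR products separated by capillary electrophoresis; DMSO baseline.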

A short description of assay [7]: ATG_M_06_TRANS: Attagene TRANS-FACTORIAL HepG2 Assay for M06 Transcription Factor (Internal Marker) (AID 2282983). To be noted: HepG2 Attagene TRANS M06 internal marker reporter. The essentials: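 Human liver HepG2 cells bearing transiently transfected chimeric NR-GAL4 reporter units were treated with chemicals for 24 h. Total RNA was reverse-transcribed, reporter sequences amplified and labelled, then quantified by capillary electrophoresis. Activity was fitted upward relative to DMSO.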

Assay [8] can be described thus: ATG_M_32_TRANS: Attagene TRANS-FACTORIAL HepG2 Assay for M32 Transcription Factor (Internal Marker) (AID 2282984).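 Further: transcript level of a background control reporter unit measured by RT-PCR and capillary electrophoresis.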 To be noted: HepG2 Attagene TRANS M32 internal marker reporter. The essentials:
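Internal-marker readout from a multiplexed transcription reporter panel. HepG2 cells were transfected with GAL4-UAS reporter units, treated 24 hours, and reporter transcript levels determined by fluorescence after RT-PCR and capillary separation.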

For assay [9], the target named is Nuclear receptor subfamily 4 group A member 2 (Homo sapiens) (UniProt P43354). The assay is described as follows: ATG_NURR1_TRANS: Attagene TRANS-FACTORIAL HepG2 Assay for human Nuclear Receptor Related Protein 1 (NURR1) (AID 2282985). The note with it: HepG2 Attagene TRANS reporter, mRNA readout. The essentials: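 Endpoint: reporter mRNA increase relative to DMSO. HepG2 cells transfected with reporter units, treated 24 h; RNA processed by RT-PCR, labelling, HpaI digestion and capillary electrophoresis.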

Assay [10] deals with Transcriptional activator Myb (Homo sapiens) (UniProt P10242). The assay is described as follows: ATG_Myb_CIS: Attagene CIS-FACTORIAL HepG2 Assay for human Myeloblastosis (Myb) Proto-Oncogene Transcription Factor (AID 2282986; active means hit-call score of the fitted dose curve at least 0.9, where 1 is the maximum; inactive means score below 0.9). To be noted: HepG2 Attagene CIS-FACTORIAL Myb reporter transcription; actives raise or lower the signal. The essentials:
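Transiently transfected HepG2 cells carrying a multiplexed cis-promoter reporter set report endogenous Myb activity after 24 h compound exposure. Reporter mRNA is read by RT-PCR with capillary electrophoresis of fluorescent products, fitted bidirectionally against DMSO.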

The target in assay [11] is Nuclear respiratory factor 1 (Homo sapiens) (UniProt Q16656). The assay is described as follows: ATG_NRF1_CIS: Attagene CIS-FACTORIAL HepG2 Assay for human Nuclear Respiratory Factor 1 (NRF1) Orphan Gene (AID 2282987; active means hit-call score of the fitted dose curve at least 0.9, where 1 is the maximum; inactive means score below 0.9). The note with it: HepG2 NRF1 cis-element reporter, Attagene multiplex; actives raise or lower the signal. The essentials: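 HepG2 cells transiently transfected with multiple cis-regulated reporter units, exposed 24 h. Reporter mRNAs measured by RT-PCR, fluorescent labelling, HpaI digestion and capillary electrophoresis; bidirectional fitting against DMSO.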

The nature of assay [12]: ATG_VDRE_CIS: Attagene CIS-FACTORIAL HepG2 Assay for human Vitamin D Receptor Element (VDRE) (AID 2282968; active means hit-call score of the fitted dose curve at least 0.9, where 1 is the maximum; inactive means score below 0.9). To be noted: HepG2 VDRE cis-reporter transcription, actives raise or lower the signal. The essentials:
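Compounds were applied for 24 h to HepG2 cells transfected with promoter-regulated reporter units. Total RNA was reverse-transcribed, and reporter amplicons were fluorescently labelled and sized by capillary electrophoresis.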

A short description of assay [13]: ATG_M_19_TRANS: Attagene TRANS-FACTORIAL HepG2 Assay for M19 Transcription Factor (Internal Marker) (AID 2282974). The note with it: HepG2 Attagene TRANS-FACTORIAL M19 internal marker reporter. The essentials:
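HepG2 transiently transfected with GAL4-UAS multiplex reporter constructs, exposed 24 h; reporter RNA quantified by RT-PCR, 6-FAM labeling, HpaI digestion and capillary electrophoresis; internal background marker fitted upward versus DMSO.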

The nature of assay [14]: ATG_GAL4_TRANS: Attagene TRANS-FACTORIAL HepG2 Assay for GAL4 (Internal Marker) (AID 2282976). To be noted: HepG2 Attagene TRANS GAL4 internal marker reporter. The essentials:
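Fluorescence from capillary electrophoresis of labelled RT-PCR products quantifies reporter mRNA induction after 24 h dosing of HepG2 cells carrying transfected GAL4-UAS reporter transcription units. Vehicle DMSO serves as baseline.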

In assay [15] the target is Glucocorticoid receptor (Homo sapiens) (UniProt P04150). The assay is described as follows: ATG_GR_TRANS: Attagene TRANS-FACTORIAL HepG2 Assay for human Glucocorticoid Receptor (GR) (AID 2282978).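 Further: activators score as hits since higher reporter transcript over DMSO is fitted.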 The note with it: HepG2 Attagene TRANS GR reporter, mRNA transcription. The essentials:
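HepG2 cells transiently transfected with GAL4-UAS reporter units and exogenous GR-Gal4 chimera, dosed 24 h. Reporter mRNA by RT-PCR, FAM labeling, HpaI digest and capillary electrophoresis; gain-of-signal fit versus DMSO.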

The target in assay [16] is Steroid hormone receptor ERR1 (Homo sapiens) (UniProt P11474). Description: ATG_ERRa_TRANS: Attagene TRANS-FACTORIAL HepG2 Assay for human Estrogen-Related Receptor alpha (ERRa) (AID 2282971). To be noted: HepG2 Attagene TRANS reporter, ERRa transactivation. Put shortly: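 HepG2 cells were transiently transfected with multiple GAL4-UAS reporter units, then dosed with compound for 24 h. Total RNA was reverse-transcribed, reporter cDNA PCR-amplified and fluorescently labelled, and fragments resolved by capillary electrophoresis; induction was compared with DMSO.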

The target in assay [17] is Oxysterols receptor LXR-alpha (Homo sapiens) (UniProt Q13133). The assay is described as follows: ATG_LXRa_TRANS: Attagene TRANS-FACTORIAL HepG2 Assay for human Liver X Receptor alpha (LXRa) (AID 2282980). To be noted: HepG2 Attagene TRANS reporter, LXRa transactivation. The essentials: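 Transient HepG2 transfectants, 24 h dosing, RT-PCR/CE mRNA reporter quantitation; gain-of-signal vs DMSO.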

For assay [18], the target named is Nuclear receptor subfamily 1 group I member 3 (Homo sapiens) (UniProt Q14994). The assay is described as follows: ATG_CAR_TRANS: Attagene TRANS-FACTORIAL HepG2 Assay for human Constitutive Androstane Receptor (CAR) (AID 2282969).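 Further: activators raise reporter mRNA above DMSO so AC50 marks induction.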 The note with it: HepG2 Attagene TRANS-FACTORIAL CAR reporter. The essentials: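 Transiently transfected HepG2, multiplex TRANS reporters (CAR-Gal4 chimera driving GAL4-UAS reporter). 24 h dosing. Readout: reporter transcript by RT-PCR + capillary electrophoresis, fluorescence intensity; positive direction vs DMSO.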

In assay [19] the target is Estrogen-related receptor gamma (Homo sapiens) (UniProt P62508). Description: ATG_ERRg_TRANS: Attagene TRANS-FACTORIAL HepG2 Assay for human Estrogen-Related Receptor gamma (ERRg) (AID 2282977).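 Further: hits increase reporter signal over DMSO so potencies reflect activators.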 To be noted: HepG2 Attagene TRANS reporter, ERRg transactivation. Put shortly: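 Induction of reporter transcripts through a chimeric NR-Gal4 protein is quantified in transfected human HepG2 liver cells after 24 h chemical exposure, using RT-PCR with capillary electrophoresis detection and DMSO as baseline.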

Sequence of Glucocorticoid receptor (Homo sapiens) (P04150 whole entry, looked up, the tested form may be a part): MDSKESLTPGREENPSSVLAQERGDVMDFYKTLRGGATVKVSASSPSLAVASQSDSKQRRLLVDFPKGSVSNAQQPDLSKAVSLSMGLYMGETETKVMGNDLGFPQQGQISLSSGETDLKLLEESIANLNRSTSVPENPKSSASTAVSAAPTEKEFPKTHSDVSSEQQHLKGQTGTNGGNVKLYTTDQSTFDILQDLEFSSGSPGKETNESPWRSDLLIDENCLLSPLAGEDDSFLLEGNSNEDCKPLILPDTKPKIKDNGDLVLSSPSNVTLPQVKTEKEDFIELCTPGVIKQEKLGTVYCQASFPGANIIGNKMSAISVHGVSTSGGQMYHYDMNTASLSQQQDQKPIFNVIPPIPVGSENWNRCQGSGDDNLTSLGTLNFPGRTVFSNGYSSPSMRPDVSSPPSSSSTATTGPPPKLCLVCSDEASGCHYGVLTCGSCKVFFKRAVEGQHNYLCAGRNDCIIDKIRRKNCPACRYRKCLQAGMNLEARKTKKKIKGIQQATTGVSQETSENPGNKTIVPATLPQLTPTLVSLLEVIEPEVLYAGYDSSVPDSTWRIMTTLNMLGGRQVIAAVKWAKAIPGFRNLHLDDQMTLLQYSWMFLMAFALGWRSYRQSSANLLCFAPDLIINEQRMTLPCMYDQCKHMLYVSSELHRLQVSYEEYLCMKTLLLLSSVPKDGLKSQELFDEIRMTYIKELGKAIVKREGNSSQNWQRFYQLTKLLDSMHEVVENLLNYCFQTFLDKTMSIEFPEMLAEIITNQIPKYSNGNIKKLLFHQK
Sequence of Steroid hormone receptor ERR1 (Homo sapiens) (P11474 whole entry, looked up, the tested form may be a part): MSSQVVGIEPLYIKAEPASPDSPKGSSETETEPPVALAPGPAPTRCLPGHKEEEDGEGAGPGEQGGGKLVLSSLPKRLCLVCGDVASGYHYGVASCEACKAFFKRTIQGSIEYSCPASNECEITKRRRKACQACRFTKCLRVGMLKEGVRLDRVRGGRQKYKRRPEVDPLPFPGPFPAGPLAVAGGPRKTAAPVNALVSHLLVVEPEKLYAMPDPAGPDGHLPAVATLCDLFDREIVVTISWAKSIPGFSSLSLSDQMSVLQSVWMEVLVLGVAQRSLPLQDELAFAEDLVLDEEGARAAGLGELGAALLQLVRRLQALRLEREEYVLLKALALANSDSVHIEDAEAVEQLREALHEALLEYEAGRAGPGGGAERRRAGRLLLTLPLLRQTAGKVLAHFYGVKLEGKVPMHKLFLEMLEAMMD
Sequence of Oxysterols receptor LXR-beta (Homo sapiens) (P55055 whole entry, looked up, the tested form may be a part): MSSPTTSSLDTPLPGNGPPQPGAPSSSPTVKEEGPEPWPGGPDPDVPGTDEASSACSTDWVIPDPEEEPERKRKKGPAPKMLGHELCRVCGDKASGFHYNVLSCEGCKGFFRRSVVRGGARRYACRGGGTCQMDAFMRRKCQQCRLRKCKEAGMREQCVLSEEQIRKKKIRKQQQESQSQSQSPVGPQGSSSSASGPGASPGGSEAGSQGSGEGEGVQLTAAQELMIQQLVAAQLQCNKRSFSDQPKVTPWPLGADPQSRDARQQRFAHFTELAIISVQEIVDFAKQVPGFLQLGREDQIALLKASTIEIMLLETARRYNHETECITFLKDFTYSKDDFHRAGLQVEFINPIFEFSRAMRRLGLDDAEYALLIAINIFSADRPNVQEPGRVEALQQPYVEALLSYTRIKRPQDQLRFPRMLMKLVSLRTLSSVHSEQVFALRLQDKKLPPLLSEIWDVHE
Sequence of Nuclear respiratory factor 1 (Homo sapiens) (Q16656 whole entry, looked up): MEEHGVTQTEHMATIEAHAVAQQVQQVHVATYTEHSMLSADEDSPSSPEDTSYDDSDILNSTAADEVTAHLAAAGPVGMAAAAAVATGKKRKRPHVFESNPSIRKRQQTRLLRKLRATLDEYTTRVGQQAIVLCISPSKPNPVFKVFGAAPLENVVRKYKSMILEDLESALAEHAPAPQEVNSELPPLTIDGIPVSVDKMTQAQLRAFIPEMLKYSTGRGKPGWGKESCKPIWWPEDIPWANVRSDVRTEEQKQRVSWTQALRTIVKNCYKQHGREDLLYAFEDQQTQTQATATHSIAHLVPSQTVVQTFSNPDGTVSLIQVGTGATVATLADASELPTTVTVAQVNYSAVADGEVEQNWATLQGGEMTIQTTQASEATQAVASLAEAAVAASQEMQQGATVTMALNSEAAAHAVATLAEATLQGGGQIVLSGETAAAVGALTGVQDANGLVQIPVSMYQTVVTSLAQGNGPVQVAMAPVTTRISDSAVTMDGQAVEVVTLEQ
Sequence of Nuclear receptor subfamily 1 group I member 3 (Homo sapiens) (Q14994 whole entry, looked up, the tested form may be a part): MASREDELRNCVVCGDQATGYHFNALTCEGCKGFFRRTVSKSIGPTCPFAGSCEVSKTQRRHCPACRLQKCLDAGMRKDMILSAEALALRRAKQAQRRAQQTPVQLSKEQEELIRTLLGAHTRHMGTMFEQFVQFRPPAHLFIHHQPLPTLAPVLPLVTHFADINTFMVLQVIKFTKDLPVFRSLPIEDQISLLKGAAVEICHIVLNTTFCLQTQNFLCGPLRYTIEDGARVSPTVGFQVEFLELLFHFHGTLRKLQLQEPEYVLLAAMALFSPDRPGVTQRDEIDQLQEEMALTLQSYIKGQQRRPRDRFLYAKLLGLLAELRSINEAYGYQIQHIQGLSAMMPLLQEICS
Sequence of Estrogen receptor (Homo sapiens) (P03372 whole entry, looked up, the tested form may be a part): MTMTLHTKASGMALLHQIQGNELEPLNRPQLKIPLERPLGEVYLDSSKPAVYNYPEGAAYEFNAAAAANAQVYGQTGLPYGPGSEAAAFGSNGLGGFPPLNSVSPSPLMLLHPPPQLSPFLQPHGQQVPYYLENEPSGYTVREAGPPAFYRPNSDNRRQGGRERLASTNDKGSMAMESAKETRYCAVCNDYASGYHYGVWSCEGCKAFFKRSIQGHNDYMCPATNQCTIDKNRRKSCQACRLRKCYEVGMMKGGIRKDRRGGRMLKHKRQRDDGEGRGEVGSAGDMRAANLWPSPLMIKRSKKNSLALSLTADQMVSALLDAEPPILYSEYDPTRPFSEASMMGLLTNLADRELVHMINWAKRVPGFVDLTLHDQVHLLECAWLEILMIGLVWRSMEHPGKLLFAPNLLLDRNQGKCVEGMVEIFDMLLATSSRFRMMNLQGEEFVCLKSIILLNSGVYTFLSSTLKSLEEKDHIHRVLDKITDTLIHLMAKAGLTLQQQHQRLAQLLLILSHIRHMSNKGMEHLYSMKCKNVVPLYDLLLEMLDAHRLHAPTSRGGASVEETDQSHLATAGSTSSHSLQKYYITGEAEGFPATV
Sequence of X-box-binding protein 1 (Homo sapiens) (P17861 whole entry, looked up): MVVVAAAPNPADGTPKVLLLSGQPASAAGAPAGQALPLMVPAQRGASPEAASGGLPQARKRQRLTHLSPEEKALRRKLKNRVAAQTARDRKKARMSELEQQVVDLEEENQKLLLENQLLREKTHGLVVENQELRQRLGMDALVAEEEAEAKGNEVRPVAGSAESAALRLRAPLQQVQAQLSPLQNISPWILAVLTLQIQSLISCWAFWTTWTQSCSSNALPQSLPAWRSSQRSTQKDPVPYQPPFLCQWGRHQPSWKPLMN
Sequence of Oxysterols receptor LXR-alpha (Homo sapiens) (Q13133 whole entry, looked up): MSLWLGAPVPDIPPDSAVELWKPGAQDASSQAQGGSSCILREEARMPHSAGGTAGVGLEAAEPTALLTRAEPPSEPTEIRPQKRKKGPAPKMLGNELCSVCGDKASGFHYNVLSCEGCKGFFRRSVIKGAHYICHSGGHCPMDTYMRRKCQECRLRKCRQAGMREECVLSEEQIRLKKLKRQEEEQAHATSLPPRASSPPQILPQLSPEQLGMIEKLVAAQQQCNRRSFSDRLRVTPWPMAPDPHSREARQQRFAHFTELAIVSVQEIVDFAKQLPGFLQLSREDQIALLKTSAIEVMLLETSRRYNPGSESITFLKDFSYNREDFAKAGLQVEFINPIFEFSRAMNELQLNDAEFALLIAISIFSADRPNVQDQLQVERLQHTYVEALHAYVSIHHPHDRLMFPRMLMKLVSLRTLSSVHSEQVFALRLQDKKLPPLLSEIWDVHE
Sequence of Nuclear receptor subfamily 4 group A member 2 (Homo sapiens) (P43354 whole entry, looked up): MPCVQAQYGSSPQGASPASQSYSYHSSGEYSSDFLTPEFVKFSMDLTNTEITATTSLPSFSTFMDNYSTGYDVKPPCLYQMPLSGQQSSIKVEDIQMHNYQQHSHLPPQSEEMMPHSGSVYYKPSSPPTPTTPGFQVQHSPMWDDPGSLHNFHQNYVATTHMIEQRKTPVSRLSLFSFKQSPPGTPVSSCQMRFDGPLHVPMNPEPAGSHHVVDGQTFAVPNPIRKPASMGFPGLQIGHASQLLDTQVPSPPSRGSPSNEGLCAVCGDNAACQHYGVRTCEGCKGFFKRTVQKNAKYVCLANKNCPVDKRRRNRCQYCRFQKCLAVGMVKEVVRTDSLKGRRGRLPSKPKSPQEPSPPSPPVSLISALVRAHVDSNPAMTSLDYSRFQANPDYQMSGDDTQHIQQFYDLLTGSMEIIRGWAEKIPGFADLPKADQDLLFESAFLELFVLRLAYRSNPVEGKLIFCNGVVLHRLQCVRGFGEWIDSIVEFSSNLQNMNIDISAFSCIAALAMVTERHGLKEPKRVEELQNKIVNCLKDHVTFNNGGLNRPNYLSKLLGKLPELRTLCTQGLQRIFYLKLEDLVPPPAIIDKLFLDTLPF
Sequence of Hepatocyte nuclear factor 4-alpha (Homo sapiens) (P41235 whole entry, looked up, the tested form may be a part): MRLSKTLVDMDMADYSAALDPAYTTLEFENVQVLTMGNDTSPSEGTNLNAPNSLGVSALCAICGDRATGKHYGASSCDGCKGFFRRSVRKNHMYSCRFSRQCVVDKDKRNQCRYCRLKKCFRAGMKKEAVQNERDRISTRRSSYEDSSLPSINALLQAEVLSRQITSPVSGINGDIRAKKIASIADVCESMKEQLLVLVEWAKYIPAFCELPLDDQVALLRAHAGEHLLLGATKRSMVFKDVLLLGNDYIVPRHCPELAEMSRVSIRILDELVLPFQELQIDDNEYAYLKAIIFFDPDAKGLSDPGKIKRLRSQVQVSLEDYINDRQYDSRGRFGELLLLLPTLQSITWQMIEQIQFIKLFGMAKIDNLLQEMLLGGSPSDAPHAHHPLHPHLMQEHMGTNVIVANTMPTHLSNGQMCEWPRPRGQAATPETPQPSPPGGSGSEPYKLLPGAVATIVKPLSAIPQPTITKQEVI

In the case of `c1ccc(CCCc2ccncc2)cc1`, the call in assay [1], in assay [2], in [3], in [4], in [5] and in [6] was inactive. For the same molecule, the outcome in assay [7], in [8], in assay [9], in assay [10] and in assay [11] was inactive.
For `C=CC(=O)OCCOC1C2CCC1C1CC=CC12` (configuration not stated), the molecule was called inactive in assay [1], in assay [12], in assay [3], in [13], in assay [14] and in [15]. In addition, the outcome in assay [5], in assay [9], in assay [10] and in assay [11] was inactive.
Turning to `C=C(C)C(=O)OCC(C)C`, the outcome in [1], in assay [12], in assay [3], in [13], in [14] and in [4] was inactive. Further, the molecule was classed as inactive in assay [6], in assay [10] and in [11].
Regarding `CC(=O)[C@@]1(O)CC[C@H]2[C@@H]3C[C@H](C)C4=CC(=O)C=C[C@]4(C)[C@@]3(F)[C@@H](O)C[C@@]21C`, the molecule was called inactive in [1], in assay [12], in assay [16], in assay [3], in assay [13] and in [4]. Further, the molecule was classed as inactive in assay [17], in assay [5] and in assay [10]. Further, in [15], the concentration at half-maximal activity (AC50) (as a rule, the concentration giving half of the maximal activity seen) is 221 nM (active).
Regarding `Cc1cccc(N(C)C(=S)Oc2ccc3ccccc3c2)c1`, the outcome in assay [1], in assay [18], in assay [3], in [14], in [15] and in assay [4] was inactive. Moreover, the molecule was classed as inactive in assay [17], in assay [6], in [7], in assay [8], in assay [10] and in assay [11]. The AC50 in assay [12] was 1110 nM (active); in assay [2], 3780 nM (active); in assay [9] it was 44100 nM (active).
In the case of `Cc1cc(=O)n(-c2ccccc2)n1C`, the result in [1], in assay [12], in assay [2], in assay [16], in [3] and in assay [13] was inactive. Moreover, the molecule was called inactive in assay [7], in [8], in assay [10] and in assay [11].
In the case of `O=C1CCCN1CCO`, the molecule was called inactive in [1], in assay [12], in assay [18], in [2], in assay [3] and in [13]. For the same molecule, the result in assay [17], in assay [5], in assay [9], in assay [10] and in [11] was inactive.
As to `CCCCCCCCCCOC(C)=O`, the molecule was classed as inactive in assay [1], in [12], in [3], in assay [13], in [14] and in [6]. Also, the molecule was called inactive in assay [7], in [9], in assay [10] and in assay [11].
In the case of `CC(C)(C)c1ccc(N)cc1`, the molecule was classed as inactive in assay [1], in assay [12], in assay [18], in [2], in assay [16] and in assay [3]. For the same molecule, the outcome in assay [13], in assay [19], in assay [15], in [17], in [5] and in assay [6] was inactive. Also, the outcome in [8], in [9], in assay [10] and in assay [11] was inactive.
